Experiment [1] in a line: qHTS of pediatric cancer cell lines to identify multiple opportunities for drug repurposing: Primary screen for TC32 cells (AID 1347089). Further: nearly all actives have a fitted effect of over 60% in size. The gist of the method: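 In the primary qHTS, MIPE compounds were tested at 11 concentrations (0.78 nM to 46 µM) and NPC compounds at 8 (0.59 nM to 46 µM) on TC32 cells for 48 h. CellTiter-Glo luminescence gave viability.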
Experiment [2] can be described thus: qHTS of pediatric cancer cell lines to identify multiple opportunities for drug repurposing: Primary screen for DAOY cells (AID 1347090). Further: nearly all actives have a fitted effect of over 55% in size. In outline: (§1)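 Cell viability, CellTiter-Glo luminescence; 500-1,000 cells/well, 8- or 11-point titration, 48 h compound exposure at 37 degrees C, 5% CO2. Controls: DMSO neutral, bortezomib 2.3 µM final as positive.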
The nature of experiment [3]: qHTS of pediatric cancer cell lines to identify multiple opportunities for drug repurposing: Primary screen for SJ-GBM2 cells (AID 1347091). The gist of the method: as §1
Experiment [4] can be described thus: qHTS of pediatric cancer cell lines to identify multiple opportunities for drug repurposing: Primary screen for SK-N-MC cells (AID 1347093). The gist of the method:
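Metabolically active cells were quantified by ATP-dependent luminescence (CellTiter-Glo, 15 min at room temperature) following 48 h treatment. Cells had been plated at 500-1,000 per well and settled for 5 h beforehand.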

Experiment [5] in a line: qHTS of pediatric cancer cell lines to identify multiple opportunities for drug repurposing: Primary screen for BT-37 cells (AID 1347094). In outline: (§2)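 Primary screen of approved and investigational compounds on cells in growth media at 37 degrees C, 5% CO2. MIPE set at 11-point and NPC set at 8-point dilutions; viability scored by ATP-based luminescence at 48 hours.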

Experiment [6] can be described thus: qHTS of pediatric cancer cell lines to identify multiple opportunities for drug repurposing: Primary screen for NB-EBc1 cells (AID 1347095). The gist of the method:
as §2

The nature of experiment [7]: qHTS of pediatric cancer cell lines to identify multiple opportunities for drug repurposing: Primary screen for U-2 OS cells (AID 1347096). Further: nearly all actives have a fitted effect of over 50% in size. In outline:
(§3)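 Cells (500-1,000/well) rested 5 h, then received compounds for 48 h; metabolically active cells were measured by CellTiter-Glo luminescence. Final concentrations spanned up to 46 µM (MIPE, 11-point) or 0.59 nM-46 µM (NPC, 8-point) in primary screens, 11-point in follow-ups.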

Experiment [8] can be described thus: qHTS of pediatric cancer cell lines to identify multiple opportunities for drug repurposing: Primary screen for Saos-2 cells (AID 1347097). Further: nearly all actives have a fitted effect of over 40% in size. The gist of the method:
as §2

The nature of experiment [9]: qHTS of pediatric cancer cell lines to identify multiple opportunities for drug repurposing: Primary screen for SK-N-SH cells (AID 1347098). Further: nearly all actives have a fitted effect of over 65% in size. The gist of the method:
as §3

Experiment [10] in a line: qHTS of pediatric cancer cell lines to identify multiple opportunities for drug repurposing: Primary screen for NB1643 cells (AID 1347099). Further: nearly all actives have a fitted effect of over 50% in size. In outline:
as §2

Experiment [11] is described as follows: qHTS of pediatric cancer cell lines to identify multiple opportunities for drug repurposing: Primary screen for LAN-5 cells (AID 1347100). In outline:
as §3

Experiment [12] in a line: qHTS of pediatric cancer cell lines to identify multiple opportunities for drug repurposing: Primary screen for BT-12 cells (AID 1347101). Further: nearly all actives have a fitted effect of over 25% in size. The gist of the method: as §3
Experiment [13] in a line: qHTS of pediatric cancer cell lines to identify multiple opportunities for drug repurposing: Primary screen for Rh18 cells (AID 1347102). Further: nearly all actives have a fitted effect of over 65% in size. The gist of the method:
as §3

Experiment [14] can be described thus: qHTS of pediatric cancer cell lines to identify multiple opportunities for drug repurposing: Primary screen for OHS-50 cells (AID 1347103). Further: nearly all actives have a fitted effect of over 40% in size. The gist of the method: as §3
Experiment [15] in a line: qHTS of pediatric cancer cell lines to identify multiple opportunities for drug repurposing: Primary screen for RD cells (AID 1347104). Further: nearly all actives have a fitted effect of over 55% in size. In outline: as §2
The nature of experiment [16]: qHTS of pediatric cancer cell lines to identify multiple opportunities for drug repurposing: Primary screen for A673 cells (AID 1347092). Further: nearly all actives have a fitted effect of over 45% in size. In outline:
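48 h compound exposure, A673, 500-1,000 cells/well, 37 degrees C/5% CO2. MIPE: 11-point, 0.78 nM-46 µM; NPC: 8-point, 0.59 nM-46 µM (final). Readout CellTiter-Glo luminescence after 15 min RT.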

Experiment [17] can be described thus: qHTS of pediatric cancer cell lines to identify multiple opportunities for drug repurposing: Primary screen for MG 63 (6-TG R) cells (AID 1347105). Further: nearly all actives have a fitted effect of over 50% in size. In outline:
as §2

In PubChem BioAssay (NCATS) one finds Potency data, which are given here for 15 molecules.

Structures are written as SMILES. Several values for one entry are separate records, joined by “and”; a condition that tells them apart may be missing. Identical values can stand only once. Inconclusive results are not listed. Activity calls are given as the source filed them. The call rests on the fitted dose curve; in most records, active means well fitted curve in the direction sought with a large enough effect; inconclusive means small, poorly fitted or top-dose-only effect, or another doubt; inactive means no such curve, though single readings can be large; an effect the other way counts as inactive or inconclusive.
Potency means the concentration at half of the fitted maximal effect.

As to `COc1c2occc2cc2ccc(=O)oc12`, the Potency result in [1], in experiment [2], in experiment [3], in experiment [4], in experiment [5] and in experiment [6] was “inactive” in each case. For the same molecule, the Potency entry in experiment [7], in experiment [8], in experiment [9], in experiment [10], in [11] and in experiment [12] was “inactive” each time. For the same molecule, the Potency entry in [13], in experiment [14] and in [15] was “inactive” in each case.
For the molecule `O=C(NC(Cc1cc(=O)[nH]c2ccccc12)C(=O)O)c1ccc(Cl)cc1` (stereo not drawn), the Potency entry in experiment [1], in experiment [2], in experiment [3], in [16], in experiment [5] and in [7] was “inactive” in each case. In addition, the Potency result in experiment [8], in experiment [11], in experiment [12], in [13], in experiment [14] and in [15] was “inactive” throughout.
With `Cc1nc(-c2ccc(OCC(C)C)c(C#N)c2)sc1C(=O)O`, the Potency result in experiment [1], in experiment [2], in experiment [3], in experiment [5], in experiment [6] and in experiment [7] was “inactive” in each case. The Potency result in [8], in experiment [9], in experiment [10], in [11], in experiment [12] and in experiment [13] was “inactive” throughout. Besides, the Potency entry in experiment [14], in [15] and in experiment [17] was “inactive” each time.
For the molecule `CCC[C@@H]1C[C@@H](C(=O)N[C@@H]([C@H]2O[C@H](SC)[C@H](O)[C@@H](O)[C@H]2O)[C@@H](C)O)N(C)C1`, the Potency result in experiment [1], in [2], in [3], in experiment [4], in experiment [5] and in [6] was “inactive” throughout. The Potency entry in experiment [7], in experiment [8], in experiment [10], in experiment [11], in experiment [12] and in experiment [13] was “inactive” in each case. Besides, the Potency entry in experiment [15] is “inactive”.
`CN1CCC(=C2c3ccccc3CCc3sccc32)CC1`: the Potency result in experiment [1], in experiment [2], in experiment [3], in experiment [6], in [7] and in experiment [8] was “inactive” throughout. For the same molecule, the Potency result in [11] and in experiment [17] was “inactive” in each case. Besides, the figures for the Potency in experiment [4] and in experiment [9] were 29.6 µM (active) and 13.6 µM (active), respectively.
Take `N=C(N)c1ccc2cc(OC(=O)c3ccc(N=C(N)N)cc3)ccc2c1`: the Potency entry in experiment [1], in experiment [2], in experiment [3], in [4], in [5] and in experiment [6] was “inactive” throughout. Besides, the Potency entry in [7], in [8], in experiment [10], in experiment [11], in [13] and in experiment [14] was “inactive” throughout. Besides, the Potency entry in [15] and in experiment [17] was “inactive” in each case.
In the case of `CC(S)C(=O)NCC(=O)O` (stereo not drawn), the Potency entry in experiment [1], in experiment [2], in experiment [3], in experiment [4], in [5] and in experiment [6] was “inactive” throughout. Further, the Potency result in experiment [7], in experiment [8], in experiment [11], in experiment [12], in [13] and in [15] was “inactive” in each case. The Potency result in experiment [17] was “inactive”.
Regarding `NS(=O)(=O)c1cc(C(=O)O)c(NCc2ccco2)cc1Cl`, the Potency entry in experiment [1], in experiment [2], in [3], in experiment [4], in experiment [5] and in [6] was “inactive” each time. Moreover, the Potency entry in experiment [7], in experiment [8], in experiment [9], in experiment [10], in experiment [11] and in [12] was “inactive” each time. Also, the Potency result in experiment [13], in [14] and in experiment [15] was “inactive” each time.
Turning to `CC1=C(C)C(=O)C(C(CCCCCC(=O)O)c2ccccc2)=C(C)C1=O` (stereo not drawn), the Potency entry in [1], in [2], in [3], in [4], in experiment [5] and in experiment [6] was “inactive” throughout. Moreover, the Potency result in experiment [7], in [8], in experiment [11], in experiment [12], in experiment [13] and in [14] was “inactive” throughout. Further, the Potency result in experiment [15] and in experiment [17] was “inactive” throughout.
For the molecule `S=c1nc[nH]c2nc[nH]c12`, the Potency in [1] is 8.36 µM (active) and 20.8 µM (active); in experiment [2], 2.66 µM (active) and 5.9 µM (active); in experiment [3], 1.19 µM (active) and 3.32 µM (active); in experiment [4] it was 11.8 µM (active); in [5] it was 2.46 µM (active) and 3.43 µM (active); in experiment [6] it was 531 nM (active) and 1.66 µM (active). In addition, the Potency in [11] was 1.5 µM (active) and 2.96 µM (active); in experiment [12], 15.5 µM (active) and 24.3 µM (active). The Potency entry in [8], in experiment [9], in experiment [13], in experiment [15] and in [17] was “inactive” in each case.
On to `C=CCc1cc(OC)c(O)c(C(=O)NCCO)c1`, for which the Potency entry in experiment [1], in [2], in experiment [3], in [4], in experiment [5] and in [6] was “inactive” each time. The Potency result in experiment [7], in experiment [8], in [9], in experiment [10], in experiment [11] and in [12] was “inactive” each time. In addition, the Potency entry in [13] and in experiment [15] was “inactive” throughout.
As to `O=C(O)c1cn(-c2ccc(F)cc2)c2cc(N3CCNCC3)c(F)cc2c1=O`, the Potency entry in [1], in experiment [2], in [3], in [4], in experiment [5] and in experiment [6] was “inactive” in each case. Besides, the Potency entry in [7], in [8], in experiment [9], in experiment [10], in experiment [11] and in experiment [12] was “inactive” in each case. Further, the Potency entry in [13], in [14], in experiment [15] and in [17] was “inactive” each time.
For `O=C(NOCC1CC1)c1ccc(F)c(F)c1Nc1ccc(I)cc1Cl`, the Potency result in [1] was “inactive”. For the same molecule, the Potency in [2] is 21.1 µM (active) and 11.8 µM (active); in [16], 10.6 µM (active) and 9.35 µM (active); in experiment [4] it was 16.8 µM (active) and 1.87 µM (active); in experiment [5] it was 24.6 µM (active) and 21.7 µM (active); in experiment [6] it was 15 µM (active) and 8.33 µM (active); in experiment [7], 18.7 µM (active). Further, the Potency in experiment [8] is 10.6 µM (active) and 16.6 µM (active); in experiment [9], 19.4 µM (active); in experiment [10], 16.6 µM (active); in experiment [11], 16.8 µM (active) and 16.6 µM (active); in [12] it was 27.6 µM (active) and 24.3 µM (active); in [15], 9.44 µM (active) and 5.26 µM (active). In [17], the Potency is 26.6 µM (active) and 11.8 µM (active).
As to `Cc1ccc(Nc2nccc(N(C)c3ccc4c(C)n(C)nc4c3)n2)cc1S(N)(=O)=O`, the Potency entry in experiment [1] and in [10] was “inactive” each time. Moreover, the Potency in experiment [3] is 14.8 µM (active); in experiment [4], 8.41 µM (active) and 16.6 µM (active); in experiment [11], 18.7 µM (active); in [12], 12.3 µM (active) and 15.3 µM (active); in [13] it was 16.6 µM (active); in [14] it was 5.5 µM (active). Also, the Potency in experiment [17] is 66.8 nM (active).
On to `CCCc1cc(=O)[nH]c(=S)[nH]1`, for which the Potency entry in [1], in experiment [2], in experiment [5], in experiment [7], in [8] and in [9] was “inactive” throughout. The Potency result in experiment [10], in [12], in [13], in [14] and in [15] was “inactive” throughout.
